Compounds without any hit were thinned out: in the full panel of roughly 79,000, 15% have a hit. Unmarked numbers belong to inactive results. Activity calls are given as the source filed them. Rule as the data show it: active = growth inhibition above about 70%; inactive = the rest.

In PubChem BioAssay (NCI) one finds growth inhibition data, which are given here for 37 compounds.

Assay [1] can be described thus: NCI Yeast Anticancer Drug Screen. Data for the rad50 strain (AID 155).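 Also: 0% = growth of vehicle-only cultures of the same strain.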 The note with it: S. cerevisiae rad50 strain growth inhibition; at 50.0 µM; active compounds read high. The method, boiled down: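 DNA repair mutant yeast, compound exposure, growth read-out; inhibition is taken relative to vehicle.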
A short description of assay [2]: NCI Yeast Anticancer Drug Screen. Data for the mec2-1 strain (AID 157). The note with it: S. cerevisiae mec2-1 strain, at 50.0 µM, active compounds read high. The method, boiled down: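 mec2-1 yeast strain, carrying an alteration in DNA damage repair or cell cycle control, was exposed to compounds; growth inhibition was measured relative to vehicle-treated controls.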

Assay [3] is described as follows: NCI Yeast Anticancer Drug Screen. Data for the sgs1 mgt1 strain (AID 161).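 Also: 0% = growth of cultures given vehicle only.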 The note with it: S. cerevisiae sgs1 mgt1 strain, at 50.0 µM, active compounds read high. The method, boiled down:
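This yeast growth screen uses a strain with defined DNA-repair lesions; compound-treated growth is compared with vehicle-treated growth.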

Assay [4] in a line: NCI Yeast Anticancer Drug Screen. Data for the cln2 rad14 strain (AID 165).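 Also: 0% = growth equal to vehicle treated cultures.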 The note with it: S. cerevisiae cln2 rad14 strain, at 50.0 µM, active compounds read high. The method, boiled down:
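Yeast carrying cln2 and rad14 alterations (cell cycle control and DNA damage repair) were exposed to compounds. Growth inhibition was measured against vehicle-treated controls.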

Assay [5] in a line: NCI Yeast Anticancer Drug Screen. Data for the bub3 strain (AID 167). The note with it: S. cerevisiae bub3 mutant strain, at 50.0 µM, active compounds read high. The method in brief: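 In this screen, a yeast mutant lacking normal mitotic checkpoint function is challenged with compound. Relative growth versus vehicle gives the inhibition value.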
Assay [6] can be described thus: NCI Yeast Anticancer Drug Screen. Data for the mlh1 rad18 strain (AID 175). The settings on record: S. cerevisiae mlh1 rad18 strain growth inhibition; at 50.0 µM; active compounds read high. The method in brief: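 Growth inhibition of the yeast strain was measured after compound exposure and expressed relative to vehicle-treated controls. The strain carries defined defects in DNA damage repair.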

Take `N#C/C(N)=C(/C#N)N=Cc1ccccc1`: the growth inhibition in assay [1] was 15.9%; in assay [2] it was 21.3%; in assay [3], 8.4%; in assay [4] it was -64.4%; in assay [5], 7.2%; in assay [6], 18.9%.

Turning to `COC(=O)/C(=C/C=C/c1ccccc1)N=[N+]=[N-]`, the growth inhibition is -20.5% in assay [1]; 7.5% in assay [2]; -12% in assay [3]; -11.6% in assay [4]; 3.2% in assay [5]; -10.1% in assay [6].

Turning to `O=C(O)COc1c(F)cc(F)cc1Cl`, the growth inhibition was 18.1% in assay [1]; 1.9% in assay [2]; 18.4% in assay [3]; -1.05% in assay [4]; 12% in assay [5]; 7.35% in assay [6].

Consider `CCc1cccc(C)c1NC(=O)CC1C(=O)Nc2ccccc2S1=O` (configuration not stated), for which the growth inhibition in assay [1] was -6.1%; in assay [2], -0.9%; in assay [3] it was 13.2%; in assay [4] it was -63.7%; in assay [5], 9.85%; in assay [6], 27.4%.

`Cc1ccc(CNC(=O)NCCCCCCNC(=O)NCc2ccc(C)cc2)cc1`: the growth inhibition in assay [1] is -29.4%; in assay [2], -6.45%; in assay [3] it was -9.95%; in assay [4], -20.3%; in assay [5], -2.95%; in assay [6] it was -1.1%.

On to `CC(C)=CC(C)(O)c1nc2ccccc2s1` (configuration not stated), for which the growth inhibition was -2.75% in assay [1]; 21.7% in assay [2]; 7.25% in assay [3]; -6.95% in assay [4]; 1.1% in assay [5]; 5.2% in assay [6].

In the case of `Brc1ccc(-c2cc(-c3ccc4c(c3)OCO4)c(-c3cccs3)n2Cc2ccccc2)cc1`, the growth inhibition in assay [1] was -17.9%; in assay [2] it was -7.55%; in assay [3], -0.5%; in assay [4], 20.1%; in assay [5], -24.6%; in assay [6], -30.1%.

In the case of `COC1=C(N)C(=O)c2nc(C)ccc2C1=O`, the growth inhibition was 45.8% in assay [1]; 44.4% in assay [2]; 55.5% in assay [3]; -3.9% in assay [4]; 56.9% in assay [5]; 66.5% in assay [6].

In the case of `CCCC1(c2ccccc2)OCC(CO)O1` (configuration not stated), the growth inhibition in assay [1] is 15%; in assay [2], 9.35%; in assay [3], -17.4%; in assay [4] it was 6.4%; in assay [5], 4.1%; in assay [6], 4.25%.

For `N#Cc1c2ccccc2cc2c1ccc1ccccc12`, the growth inhibition in assay [1] is 6.95%; in assay [2], 17.1%; in assay [3], 15.8%; in assay [4] it was -4.45%; in assay [5], 11.9%; in assay [6], 17.1%.

On to `Cc1cc(=O)n2cn[nH]c2n1`, for which the growth inhibition in assay [1] was 24.4%; in assay [2] it was -11.6%; in assay [3], 24.1%; in assay [4], 5.25%; in assay [5], 9.25%; in assay [6], 25.8%.

For the compound `CCCCn1cnc2ccc3nc(-c4ccccc4)c(-c4ccccc4)nc3c2c1=O`, the growth inhibition was 43.8% in assay [1]; -15.4% in assay [2]; 9.3% in assay [3]; 4.1% in assay [4]; 1.5% in assay [5]; 4.65% in assay [6].

On to `COc1cc([C@H]2Oc3cc([C@H]4Oc5cc(O)cc(O)c5C(=O)[C@@H]4O)ccc3O[C@@H]2CO)ccc1O`, for which the growth inhibition is 3.15% in assay [1]; 0.55% in assay [2]; 11.8% in assay [3]; -36.4% in assay [4]; 15.5% in assay [5]; 6.05% in assay [6].

In the case of `C=C(C)Cc1c(C)c(Cl)cc(Cl)c1OC(=O)Nc1ccccc1`, the growth inhibition was 31.8% in assay [1]; 9.6% in assay [2]; 30.6% in assay [3]; 9.35% in assay [4]; 29.9% in assay [5]; 19.7% in assay [6].

In the case of `CN(C)C(=O)OCC1COc2ccccc2O1` (configuration not stated), the growth inhibition in assay [1] was 15%; in assay [2], -23.6%; in assay [3] it was -23.1%; in assay [4], -70.2%; in assay [5] it was -11.1%; in assay [6], -12.6%.

As to `OCC1CCNCC1`, the growth inhibition in assay [1] was 22.1%; in assay [2], 12.1%; in assay [3] it was 0.1%; in assay [4] it was -1.15%; in assay [5], -3.2%; in assay [6], 32.2%.

On to `CN1N=CSC12C(=O)N(c1ccc(Cl)cc1)C(=O)N2c1ccc(Cl)cc1` (configuration not stated), for which the growth inhibition in assay [1] is 18.1%; in assay [2], 3.6%; in assay [3], 11.2%; in assay [4] it was 30.4%; in assay [5], 51%; in assay [6], 11.9%.

As to `CC(=O)CCCCc1ccccc1`, the growth inhibition in assay [1] is -1.45%; in assay [2] it was -8.45%; in assay [3], -9.3%; in assay [4], -71.6%; in assay [5] it was -9.2%; in assay [6] it was -1%.

With `BrC1=C(c2ccccc2)C2CCCCC2C1(Br)c1ccccc1` (configuration not stated), the growth inhibition in assay [1] is 96.2% (active); in assay [2] it was 97.1% (active); in assay [3], 97.8% (active); in assay [4], 96.9% (active); in assay [5], 96.8% (active); in assay [6] it was 98% (active).

In the case of `C(=N/n1nnc(-c2ccccc2)n1)/c1ccccc1`, the growth inhibition in assay [1] is -2.4%; in assay [2], -10.1%; in assay [3] it was -3%; in assay [4], -44.1%; in assay [5], -5.3%; in assay [6], -6.05%.

`CCCN1C(=O)CN(S(=O)(=O)c2ccc(Cl)cc2)C1=O`: the growth inhibition in assay [1] is -1.1%; in assay [2], 4.05%; in assay [3], 3.6%; in assay [4] it was -8%; in assay [5], -1.25%; in assay [6] it was -46.9%.

For `c1ccc(C2=NC3CCCCC3S2)cc1` (configuration not stated), the growth inhibition was 2.95% in assay [1]; -10.6% in assay [2]; 3.7% in assay [3]; -32.3% in assay [4]; -5.55% in assay [5]; -2.75% in assay [6].

In the case of `CCOC(=O)c1ccc(NC(=O)CNC2CCCCC2)cc1`, the growth inhibition in assay [1] was -0.05%; in assay [2] it was -8.7%; in assay [3] it was -3.2%; in assay [4], -40.8%; in assay [5] it was 4.55%; in assay [6], -26.1%.

For `Cn1nc(-c2ccccc2)c(C(=O)/C=C/c2ccc(Cl)cc2)c(N2CCCC2)c1=O`, the growth inhibition in assay [1] was -5.1%; in assay [2], -1.5%; in assay [3], -4.9%; in assay [4] it was -5.95%; in assay [5] it was 14.8%; in assay [6] it was -10.1%.

With `CCCCCCCCCCCCCCCCCCNC(=O)Nc1ccc(OC)cc1OC`, the growth inhibition is 15.4% in assay [1]; 37% in assay [2]; -0.3% in assay [3]; 3% in assay [4]; 2.8% in assay [5]; 13.3% in assay [6].

Consider `Nc1nc(=O)n(CCCOc2ccc([N+](=O)[O-])c(Cl)c2)cc1-c1ccc(Cl)c(Cl)c1`, for which the growth inhibition in assay [1] was -1.2%; in assay [2], -8.2%; in assay [3], -5.4%; in assay [4], -21.4%; in assay [5], -3.15%; in assay [6] it was 6.2%.

For `CC(=O)C1C(=O)C(=O)N(c2ccc([N+](=O)[O-])cc2Cl)C1=O` (configuration not stated), the growth inhibition in assay [1] was -45.9%; in assay [2], -35.8%; in assay [3], 2.95%; in assay [4] it was 2.95%; in assay [5], -3.55%; in assay [6], -33.2%.

For `O=S(=O)(Nc1cccc(C2=NCCN2)c1)c1cccc2c(S(=O)(=O)Nc3cccc(C4=NCCN4)c3)cccc12`, the growth inhibition in assay [1] was -9.6%; in assay [2] it was -25.9%; in assay [3] it was -30.1%; in assay [4], -19%; in assay [5], -12.2%; in assay [6] it was -22.1%.

In the case of `ClCc1nn(-c2ccccc2)c(CCl)c1CCl`, the growth inhibition in assay [1] was 46.6%; in assay [2], 14.3%; in assay [3], 18.4%; in assay [4], -1.45%; in assay [5], 8.25%; in assay [6] it was -4.55%.

Take `Cc1nc(C(N)=S)sc1C(=O)CC(=O)C(=O)Nc1cccc(Cl)c1C`: the growth inhibition in assay [1] was 1.2%; in assay [2], -2.4%; in assay [3], -10.2%; in assay [4], -6.65%; in assay [5] it was -0.4%; in assay [6], -53.4%.

As for `CSc1nc(N)c(NS(=O)(=O)c2ccccc2)c(=O)[nH]1`, the growth inhibition was -10.6% in assay [1]; -18.1% in assay [2]; -17.6% in assay [3]; -2.9% in assay [4]; 6.95% in assay [5]; 6.05% in assay [6].

For the compound `CCN(CC)CCOc1ccc2ccccc2c1C(Cc1ccccc1)NCCO` (configuration not stated), the growth inhibition in assay [1] was -13.2%; in assay [2] it was 1.95%; in assay [3], -20.2%; in assay [4] it was -19.6%; in assay [5] it was 3%; in assay [6] it was 3.05%.

Turning to `CC(=O)/C(=C/n1ccc(=O)[nH]c1=S)C(=O)Nc1ccc([N+](=O)[O-])cc1`, the growth inhibition in assay [1] is -18.3%; in assay [2] it was -18.8%; in assay [3] it was -38.2%; in assay [4], -20.4%; in assay [5], -2.85%; in assay [6], -10.9%.

With `CCOC(=O)CC(=O)Cc1oc2c(C(C)=O)c(O)c(C)c(O)c2c1C`, the growth inhibition is -0.8% in assay [1]; 7% in assay [2]; -0.2% in assay [3]; 6.05% in assay [4]; 2.85% in assay [5]; 14.8% in assay [6].

For `CSC1(SC2=NCCN2)SC2(NCCN2)S1`, the growth inhibition in assay [1] is 1.75%; in assay [2] it was -10.8%; in assay [3] it was -41.6%; in assay [4], -24.1%; in assay [5] it was -1.55%; in assay [6], -18.1%.

On to `N=c1nnc2ccc(Cl)cc2n1O`, for which the growth inhibition is 64.5% in assay [1]; 4.7% in assay [2]; 15.6% in assay [3]; 9.65% in assay [4]; -1.85% in assay [5]; -5.25% in assay [6].

Turning to `CCCNC(=O)OCC#CCOC(=O)NCCC`, the growth inhibition in assay [1] is 2.5%; in assay [2], -4.15%; in assay [3], 15.4%; in assay [4] it was -38.5%; in assay [5], 12.5%; in assay [6], -6.1%.
